PubChem BioAssay (NCI)
This is part of a sample that, as a whole, favours compounds with a hit. Of some 79,000 tested, about 15% had one in any assay. Active and inactive are the calls of the source. Rule as the data show it: active = growth inhibition above about 70%; inactive = the rest.

Legend:
[1] = NCI Yeast Anticancer Drug Screen. Data for the rad52 strain (AID 147);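 also: 0% = growth of vehicle-treated control cultures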; details: S. cerevisiae rad52 mutant growth inhibition, stronger effect = higher value
Summary of the method: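 Compounds are applied to a genetically defined yeast strain lacking normal DNA damage repair, and inhibition of growth is expressed relative to cultures given vehicle only.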

[2] = NCI Yeast Anticancer Drug Screen. Data for the wt1 strain (AID 149);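 also: 0% = growth of vehicle-treated wt1 cultures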; details: S. cerevisiae wt1 strain (SPY 50644) growth inhibition, stronger effect = higher value
Summary of the method: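 Using yeast strain wt1, compound-induced growth inhibition was determined against vehicle-treated cultures.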

[3] = NCI Yeast Anticancer Drug Screen. Data for the rad50EPP+ strain (AID 151);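 also: 0% = growth of vehicle-treated control cultures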; details: S. cerevisiae rad50 mutant strain, stronger effect = higher value
Summary of the method: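 Compounds were applied to the rad50EPP+ yeast strain, which bears a defined DNA repair alteration, and growth inhibition was determined relative to vehicle-treated cultures.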

[4] = NCI Yeast Anticancer Drug Screen. Data for the mgt1 strain (AID 153); details: S. cerevisiae mgt1 mutant growth inhibition, stronger effect = higher value
Summary of the method: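 Strain: mgt1 yeast, one of a set carrying defined DNA damage repair or cell cycle control alterations. Compound-treated growth compared with vehicle.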

[5] = NCI Yeast Anticancer Drug Screen. Data for the rad50 strain (AID 155);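 also: 0% = growth of vehicle-only cultures of the same strain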; details: S. cerevisiae rad50 strain growth inhibition, stronger effect = higher value
Summary of the method: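 Relative growth inhibition (compound vs vehicle) was measured in yeast with a defined repair-gene alteration.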

[6] = NCI Yeast Anticancer Drug Screen. Data for the mec2-1 strain (AID 157); details: S. cerevisiae mec2-1 strain, stronger effect = higher value
Summary of the method: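 Strain: mec2-1 (DNA repair/cell cycle alteration). Compound exposure, then growth measured; inhibition expressed relative to vehicle.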

[7] = NCI Yeast Anticancer Drug Screen. Data for the rad14 strain (AID 159);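 also: 0% = growth of vehicle-treated control cultures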; details: S. cerevisiae rad14 strain growth inhibition, stronger effect = higher value
Summary of the method: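 Screen for anticancer potential: a yeast strain altered in DNA damage repair is grown with compound, and reduced growth is quantified against vehicle controls.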

[8] = NCI Yeast Anticancer Drug Screen. Data for the sgs1 mgt1 strain (AID 161);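 also: 0% = growth of cultures given vehicle only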; details: S. cerevisiae sgs1 mgt1 strain, stronger effect = higher value
Summary of the method: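 Read-out: growth inhibition vs vehicle controls. Cells: mutant yeast strain deficient in DNA damage repair.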

[9] = NCI Yeast Anticancer Drug Screen. Data for the CLN2oe strain (AID 163);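 also: 0% = growth of vehicle-only control cultures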; details: S. cerevisiae CLN2oe strain, stronger effect = higher value
Summary of the method: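 Growth of a genetically modified yeast strain is measured after compound exposure and compared with cultures given vehicle alone.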

[10] = NCI Yeast Anticancer Drug Screen. Data for the cln2 rad14 strain (AID 165);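 also: 0% = growth equal to vehicle treated cultures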; details: S. cerevisiae cln2 rad14 strain, stronger effect = higher value
Summary of the method: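 Compounds are applied to the cln2 rad14 yeast strain, and growth is then compared with that of vehicle-treated cultures to give inhibition.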

[11] = NCI Yeast Anticancer Drug Screen. Data for the bub3 strain (AID 167); details: S. cerevisiae bub3 mutant strain, stronger effect = higher value
Summary of the method: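 Screening used yeast with an engineered genetic alteration affecting cell cycle control. Compound-exposed cultures were compared with vehicle cultures, and reduced growth was taken as inhibition.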

[12] = NCI Yeast Anticancer Drug Screen. Data for the wt2 strain (AID 169);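 also: 0% = growth of vehicle-treated yeast cultures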; details: S. cerevisiae wt2 strain growth inhibition, stronger effect = higher value
Summary of the method: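 This strain belongs to a panel of yeast strains with defined genetic alterations in DNA damage repair or cell cycle control. Compounds are applied, and growth inhibition is measured against vehicle-treated cultures.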

[13] = NCI Yeast Anticancer Drug Screen. Data for the mlh1 strain (AID 171);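 also: 0% = growth of vehicle-treated control cultures of the same strain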; details: S. cerevisiae mlh1 strain growth inhibition, stronger effect = higher value
Summary of the method: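 Growth of the mutant yeast strain after compound exposure, expressed as inhibition relative to vehicle-only controls.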

[14] = NCI Yeast Anticancer Drug Screen. Data for the sgs1 strain (AID 173);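 also: 0% = growth of vehicle-only control cultures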; details: S. cerevisiae sgs1 mutant, stronger effect = higher value
Summary of the method: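 Growth of a yeast strain bearing a defined genetic alteration is measured after compound treatment. Inhibition is expressed relative to vehicle-only controls.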

[15] = NCI Yeast Anticancer Drug Screen. Data for the mlh1 rad18 strain (AID 175); details: S. cerevisiae mlh1 rad18 strain growth inhibition, stronger effect = higher value
Summary of the method: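 Read-out is yeast growth inhibition, calculated against vehicle-only controls. The compound was applied to a strain engineered with DNA damage repair alterations.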

[16] = NCI Yeast Anticancer Drug Screen. Data for the rad18 strain (AID 177); details: S. cerevisiae rad18 mutant growth inhibition, stronger effect = higher value
Summary of the method: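 Growth of the mutant yeast strain after compound exposure, normalised to vehicle-only cultures.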

[17] = at 5.0 µM (retest, dose inferred, filed as 0.5)
[18] = at 50.0 µM (retest, dose inferred, filed as 5.0)

Measured: growth inhibition

CSc1nc(=S)[nH]c2c1c(C)nn2-c1ccccc1
active: [5]; [18] 91% | [6]; [18] 97% | [8]; [18] 98% | [8]; at 50.0 µM 72.1% | [11]; [18] 97% | [15]; [18] 84%
inactive: [1]; at 1.2 µM 11% | [1]; at 3.7 µM 18% | [1]; at 11.0 µM 12% | [1]; at 33.0 µM 11% | [1]; at 100.0 µM 41% | [2]; at 1.2 µM 11% | [2]; at 3.7 µM -2% | [2]; at 11.0 µM -1% | [2]; at 33.0 µM -4% | [2]; at 100.0 µM 1% | [3]; at 1.2 µM -17% | [3]; at 3.7 µM -16% | [3]; at 11.0 µM -24% | [3]; at 33.0 µM -10% | [3]; at 100.0 µM 14% | [4]; at 1.2 µM -19% | [4]; at 3.7 µM -15% | [4]; at 11.0 µM -3% | [4]; at 33.0 µM 7% | [4]; at 100.0 µM 35% | [5]; at 1.2 µM 12% | [5]; at 3.7 µM -1% | [5]; [17] 39% | [5]; at 11.0 µM 11% | [5]; at 33.0 µM 11% | [5]; at 50.0 µM 50.8% | [5]; at 100.0 µM 11% | [6]; at 1.2 µM 3% | [6]; at 3.7 µM -6% | [6]; [17] 16% | [6]; at 11.0 µM 1% | [6]; at 33.0 µM -1% | [6]; at 50.0 µM 45.8% | [6]; at 100.0 µM 3% | [7]; at 1.2 µM 9% | [7]; at 3.7 µM 18% | [7]; at 11.0 µM 28% | [7]; at 33.0 µM 23% | [7]; at 100.0 µM 34% | [8]; [17] 42% | [9]; at 1.2 µM -8% | [9]; at 3.7 µM 0% | [9]; at 11.0 µM -4% | [9]; at 33.0 µM 3% | [9]; at 100.0 µM -14% | [10]; [17] 3% | [10]; [18] 62% | [10]; at 50.0 µM 33.8% | [11]; at 1.2 µM -16% | [11]; at 3.7 µM -6% | [11]; [17] 39% | [11]; at 11.0 µM -15% | [11]; at 33.0 µM -17% | [11]; at 50.0 µM 64% | [11]; at 100.0 µM -14% | [12]; at 1.2 µM -14% | [12]; at 3.7 µM 3% | [12]; at 11.0 µM 5% | [12]; at 33.0 µM 12% | [12]; at 100.0 µM 27% | [13]; at 1.2 µM 11% | [13]; at 3.7 µM 9% | [13]; at 11.0 µM 32% | [13]; at 33.0 µM 21% | [13]; at 100.0 µM 41% | [14]; at 1.2 µM 7% | [14]; at 3.7 µM -1% | [14]; at 11.0 µM 9% | [14]; at 33.0 µM 16% | [14]; at 100.0 µM 39% | [15]; [17] 26% | [15]; at 50.0 µM 52.1% | [16]; at 1.2 µM 10% | [16]; at 3.7 µM -10% | [16]; at 11.0 µM 4% | [16]; at 33.0 µM -5% | [16]; at 100.0 µM 36%

O=Nc1cccnc1N=O
inactive: [1]; at 1.2 µM 10% | [1]; at 3.7 µM 31% | [2]; at 1.2 µM 2% | [2]; at 3.7 µM 10% | [2]; at 11.0 µM 37% | [3]; at 1.2 µM -33% | [3]; at 3.7 µM 14% | [3]; at 11.0 µM 64% | [4]; at 1.2 µM 5% | [4]; at 3.7 µM 25% | [5]; at 1.2 µM 7% | [5]; at 3.7 µM 21% | [5]; [17] 66% | [5]; at 11.0 µM 52% | [6]; at 1.2 µM 7% | [6]; at 3.7 µM 28% | [6]; [17] 27% | [7]; at 1.2 µM 11% | [7]; at 3.7 µM 36% | [9]; at 1.2 µM 5% | [9]; at 3.7 µM 13% | [9]; at 11.0 µM 34% | [10]; [17] 19% | [11]; at 1.2 µM 9% | [11]; at 3.7 µM 31% | [12]; at 1.2 µM 2% | [12]; at 3.7 µM 16% | [12]; at 11.0 µM 59% | [13]; at 1.2 µM 5% | [13]; at 3.7 µM 21% | [14]; at 1.2 µM 18% | [14]; at 3.7 µM 63% | [16]; at 1.2 µM 35%
active: [1]; at 11.0 µM 86% | [1]; at 33.0 µM 98% | [1]; at 100.0 µM 98% | [2]; at 33.0 µM 99% | [2]; at 100.0 µM 99% | [3]; at 33.0 µM 97% | [3]; at 100.0 µM 98% | [4]; at 11.0 µM 79% | [4]; at 33.0 µM 99% | [4]; at 100.0 µM 99% | [5]; at 33.0 µM 98% | [5]; [18] 99% | [5]; at 50.0 µM 99.5% | [5]; at 100.0 µM 98% | [6]; at 11.0 µM 90% | [6]; at 33.0 µM 99% | [6]; [18] 99% | [6]; at 50.0 µM 99.4% | [6]; at 100.0 µM 99% | [7]; at 11.0 µM 99% | [7]; at 33.0 µM 99% | [7]; at 100.0 µM 99% | [8]; [17] 81% | [8]; [18] 99% | [8]; at 50.0 µM 99.3% | [9]; at 33.0 µM 99% | [9]; at 100.0 µM 98% | [10]; [18] 99% | [10]; at 50.0 µM 99.3% | [11]; [17] 76% | [11]; at 11.0 µM 86% | [11]; at 33.0 µM 98% | [11]; [18] 99% | [11]; at 50.0 µM 99.5% | [11]; at 100.0 µM 98% | [12]; at 33.0 µM 99% | [12]; at 100.0 µM 99% | [13]; at 11.0 µM 83% | [13]; at 33.0 µM 98% | [13]; at 100.0 µM 99% | [14]; at 11.0 µM 97% | [14]; at 33.0 µM 99% | [14]; at 100.0 µM 99% | [15]; [17] 94% | [15]; [18] 99% | [15]; at 50.0 µM 99.6% | [16]; at 3.7 µM 86% | [16]; at 11.0 µM 94% | [16]; at 33.0 µM 98% | [16]; at 100.0 µM 98%
